# Results taken from PubChem BioAssay (NCATS).
# Inconclusive results are not listed. Values without a mark were called inactive. Calls come from the whole dose curve; as a rule, active = well fitted cell-killing curve with a large enough effect; inconclusive = small, poorly fitted or top-dose-only effect; inactive = flat fitted curve, though single readings scatter.
# Experiment: Cell Viability - Renal Proximal Tubule (AID 545);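 note: 0% = DMSO only and -100% = 100 µM tamoxifen; nearly all actives have a fitted effect of over 40% in size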
# Conditions: renal proximal tubule cells viability; series mostly up to 91.7 µM; activity change, negative = cytotoxicity: at the top concentration
# Description: NIH Chemical Genomics Center [NCGC]
# NIH Molecular Libraries Screening Centers Network [MLSCN]
# National Institutes of Environmental Health Sciences [NIEHS]
# National Toxicology Program [NTP]
# We have developed a 1536-well cell-based assay for quantitative high throughput screening (qHTS) against a number of cell lines to determine in vitro cytotoxicity of small molecules. This particular assay uses the renal proximal tubule cells which are derived from normal kidney cells freshly isolated from rat.
# NCGC Assay Protocol Summary:
# The CellTiter-Glo luminescent cell viability assay (Promega) is a homogeneous method to measure the number of viable cells in culture. The end point readout of this assay is based on quantitation of intracellular ATP, an indicator of metabolic activity, using the luciferase reaction. Luciferase catalyzes the oxidation of beetle Luciferin to oxyluciferin and light in the presence of ATP. The luminescent signal is proportional to amount of ATP present.
# Using the CellTiter-Glo luminescent cell viability assay, the amount of cellular ATP was measured in the renal proximal tubule cells with complete culture medium following compound treatment for 40 hours. The assay was performed in opaque white Kalypsys 1536-well plates. In the screen, tamoxifen and doxorubicin were used as positive controls. Library compounds were measured for their ability to cause acute toxicity in the cell line, as reflected by a decrease in intracellular ATP levels, in a concentration-dependent manner. […] AC50 values were determined from concentration-response data modeled with the standard Hill equation.
# qHTS protocol for CellTiter Glo renal proximal tubule cell assay
# [Step] [Parameter] [Value] [Description]
# 1. Reagent; 5 uL; 1000 renal proximal tubule cells/well
# 2. Time; 5 hr; 37 °C incubation
# 4. Controls; 23 nL; Tamoxifen 0.34 uM to 100 uM & Doxorubicin 0.02 nM to 100 uM
# 5. Time; 40 hr; 37 °C incubation
# 6. Reagent; 5 uL; CellTiter Glo reagent
# 7. Time; 20 min; Room Temperature
# 8. Detection; Luminescence; Viewlux plate reader
# Keywords: cell viability, cytotoxicity, renal proximal tubule cells, luminescence, NTPHTS, NTPHTS_NCGC, NIEHS, EPA, DSSTox, MLSMR, MLSCN, NIH Roadmap, qHTS, NCGC
row,Structure (SMILES),"activity change, negative = cytotoxicity"
1,BrCC(Br)(Br)Br,-5.05% [at 91.7 µM]
2,BrCCc1ccccc1,-7.2%
3,Oc1c(Cl)cccc1Cl,-5.11%
4,COC(C)(C)C,3.69% [at 91.7 µM]
5,N#CC(Br)Br,-15%
6,OCCBr,-3.62%
7,Cc1ccc(N)cc1N,6.43% [at 91.7 µM]
8,C=CC(=O)OC,7.36%
9,COC(=O)c1ccccc1N,-4.21% [at 91.7 µM]
10,O=[N+]([O-])c1cc(Cl)c(Cl)c(Cl)c1,-3.58%
11,COC(=O)Nc1cccc(OC(=O)Nc2cccc(C)c2)c1,-13.9%
12,COc1ccccc1N,-8.13%
13,Cc1ccc(OP(=O)(Oc2ccc(C)cc2)Oc2ccc(C)cc2)cc1,-5.23%
14,Nc1ccc2ccccc2c1,-4.02%
15,Nc1c(Cl)cc([N+](=O)[O-])cc1Cl,-21.3%
16,NNC(N)=S,-5.96%
17,O=[N+]([O-])c1cccc2c([N+](=O)[O-])cccc12,1.45%
18,O=C(O)C(Br)CBr (stereo not given),-25.3%
19,O=C(O)c1cccc(Cl)c1,-2.81%
20,C=CC(=O)OCC(CC)CCCC (stereo not given),6.43%

row,Structure (SMILES),"activity change, negative = cytotoxicity"
1,Cc1ccc(N)c(C)c1,-3.91%
2,CC(C)[N+](=O)[O-],-3.35%
3,CC(C)OS(C)(=O)=O,-5.82%
4,Nc1ccc(Cc2ccc(N)cc2)cc1,-11.1%
5,CCC/C=N/O,0.222%
6,Nc1cccc(Cl)c1,-4.6% [at 91.7 µM]
7,CN(C)C(=O)Cl,-13.9%
8,O=Cc1ccc2c(c1)OCO2,-12.9% [at 91.7 µM]
9,ClCCOCOCCCl,0.605%
10,ClC=CCl,-2.85%
11,CCCCCOC(=O)c1ccccc1C(=O)OCCCCC,-22.2%
12,Cc1ccc([N+](=O)[O-])cc1,-12.4%
13,N#CC(O)c1ccccc1 (stereo not given),2.17%
14,NC1CCC(CC2CCC(N)CC2)CC1 (stereo not given),-0.725%
15,O=[N+]([O-])c1cccc(CCl)c1,-3.51%
16,Cc1ccc(N=C=O)cc1N=C=O,4.22%
17,CC(C)(C)c1ccccc1O,-8.62%
18,CC(C)[C@]12CC(=O)[C@H](C)[C@H]1C2,-11.6%
19,CCCCOC(C)=O,3.67%
20,CCOS(C)(=O)=O,-13.1% [at 91.7 µM]
